According to PubChem BioAssay (NCATS):
Where “and” joins values, the source holds several entries; their conditions need not be identical. Equal values may be shown once. Records with an inconclusive call do not appear. Where a call stands in place of a potency, no number is given. Values without a mark were called inactive. Calls of active or inactive are those of the source. The call rests on the fitted dose curve; in most records, active means well fitted curve in the direction sought with a large enough effect; inconclusive means small, poorly fitted or top-dose-only effect, or another doubt; inactive means no such curve, though single readings can be large; an effect the other way counts as inactive or inconclusive.

How the values were obtained:
[1] = target: Cytochrome P450 3A7 (Homo sapiens) (UniProt P24462); test: Cytochrome P450 family 3 subfamily A member 7 (CYP3A7) small molecule antagonists: luciferase biochemical qHTS assay (AID 1963596); further: nearly all actives have a fitted effect of over 40% in size
Sequence of Cytochrome P450 3A7 (Homo sapiens) (P24462 whole entry, looked up): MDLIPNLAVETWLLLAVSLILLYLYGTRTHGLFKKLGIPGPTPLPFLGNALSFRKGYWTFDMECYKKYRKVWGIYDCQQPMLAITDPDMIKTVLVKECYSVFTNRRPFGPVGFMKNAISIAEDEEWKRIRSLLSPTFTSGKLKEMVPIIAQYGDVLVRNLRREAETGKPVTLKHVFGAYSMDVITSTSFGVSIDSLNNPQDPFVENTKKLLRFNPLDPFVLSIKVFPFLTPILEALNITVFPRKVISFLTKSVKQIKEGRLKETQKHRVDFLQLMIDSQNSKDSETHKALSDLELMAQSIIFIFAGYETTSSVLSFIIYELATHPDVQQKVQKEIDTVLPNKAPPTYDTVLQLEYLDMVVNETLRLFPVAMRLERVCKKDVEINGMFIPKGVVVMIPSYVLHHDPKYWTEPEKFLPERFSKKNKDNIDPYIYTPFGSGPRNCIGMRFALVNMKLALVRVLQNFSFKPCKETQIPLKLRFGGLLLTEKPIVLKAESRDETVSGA
Summary of the method: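 In this luminescent screen, enzyme and proluciferin substrate meet test compound for 10 min before NADPH regeneration solution drives a 1 h room-temperature reaction; detection reagent halts turnover and luminescence is read 20 min later.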

[2] = Viability qHTS for spleen associated tyrosine kinase inhibitor (SYKi) naive MV4-11 cells (AID 1963823); further: nearly all actives have a fitted effect of over 40% in size; further: potency means the concentration at half of the fitted maximal effect
Summary of the method: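 CellTiter-Glo luminescence, 10 min room-temperature incubation, gave viability. Cells: naive MV4-11 (500/well), treated 72 hr at 37 C, 5% CO2.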

[3] = Viability qHTS for spleen associated tyrosine kinase inhibitor (SYKi) drug resistant MV4-11 cells (AID 1963824); further: nearly all actives have a fitted effect of over 35% in size; further: potency means the concentration at half of the fitted maximal effect
Summary of the method: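 SYK-inhibitor-resistant MV4-11 AML cells were seeded at 500 per well onto compound and cultured 72 hours (37 °C, 5% CO2). CellTiter-Glo was then added, and after 10 min at room temperature, luminescence gave viability.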

[4] = Cellular viability qHTS for adrenocortical cancer (ACC) cell line SW-13 (AID 1963989); conditions: SW-13 ACC cells viability, CellTiter-Glo, 48 h; activity (max response): stronger effect = lower value;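 further: cells grown in serum-free medium with ITS supplement; nearly all actives have a fitted effect of over 65% in size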
Summary of the method: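 SW-13 cells in ITS-supplemented serum-free DMEM were plated overnight, then exposed for 48 h at 37C to compound titrations (up to 46 uM final). Viability was read by CellTiter-Glo luminescence; four-parameter logistic fits gave IC50 and efficacy.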

[5] = Cellular viability qHTS for adrenocortical cancer (ACC) cell line NCI-H295R (AID 1963990); further: nearly all actives have a fitted effect of over 60% in size
Summary of the method: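 Luminescent ATP read-out (CellTiter-Glo, 20 min RT) after 48 h drug exposure of NCI-H295R cells; a titration up to 46 uM final. Data normalized to doxorubicin (100% inhibition) and DMSO (0%); 4-parameter fit gives IC50, max response.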

Row | SMILES | Potency [1] | Potency [2] | Potency [3] | activity (max response) [4] | Potency [5] | activity change, negative = inhibition [1] | viability (% of control) [2] | viability, % of control [3] | activity change, negative = viability loss [5]
1 | O=C(NCCN1CCOCC1)c1ccc(Cl)cc1 | inactive | inactive | inactive | 1.07% | inactive |  |  |  | 
2 | COc1nccnc1NS(=O)(=O)c1ccc(N)cc1 | inactive | inactive | inactive | 1.63% | inactive |  |  |  | 
3 | CCCCCCCCCCOc1cc2c(=O)c(C(=O)OCC)c[nH]c2cc1OCC |  |  |  | 0.0943% |  | 9.06% [at 4.83 µM] | 102% [at 4.97 µM] | 107% [at 4.97 µM] | -5.4% [at 3.81 µM]
4 | OCc1ccccn1 | inactive | inactive | inactive | -4.99% | inactive |  |  |  | 
5 | CC[C@H]1OC(=O)[C@H](C)[C@@H](O[C@H]2C[C@@](C)(OC)[C@@H](O)[C@H](C)O2)[C@H](C)[C@@H](O[C@@H]2O[C@H](C)C[C@H](N(C)C)[C@H]2O)[C@](C)(O)C[C@@H](C)CN(C)[C@H](C)[C@@H](O)[C@]1(C)O | inactive | inactive | inactive | -23.1% | inactive |  |  |  | 
6 | CN1CCN(C(=O)C2CCCCC2)CC1 | inactive | inactive | inactive | 7.59% | inactive |  |  |  | 
7 | OC[C@@H](O)[C@H](O)[C@H](O)[C@@H](O)CO | inactive | 5.96 µM (active) | 3.35 µM (active) | 1.26% and 9.11% | inactive |  |  |  | 
8 | COC(=O)c1ccc(NC(C)=O)cc1OC | inactive | inactive | inactive | -6.56% | inactive |  |  |  | 
9 | CCNC(=O)/C=C/c1cccc(Br)c1 | inactive | inactive | inactive | -10.3% | inactive |  |  |  | 
